Compound activity as filed in PubChem.
DT40 TDP1 no CPT – qHTS for Inhibitors of human tyrosyl-DNA phosphodiesterase 1 (TDP1): qHTS in cells in absence of CPT. Potency, µM (doses to about 46.2 µM), inactives show at the top dose activity change, negative = growth inhibition, most hits filed as inhibitors. hit rate 15% among 420,000. DT40 Tdp1-/- hTDP1 cells, no CPT, ATP luminescence, 48 h; also: potency is read from the fitted curve at half-maximal effect; % is scaled to controls: 0 for no effect and ±100 for the full control effect; nearly all actives have a fitted effect of over 55% in size
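Seeded 400 DT40-hTDP1 cells/well (vehicle DMSO, no 20 nM CPT); pinned compounds; ≥48 hr at 37 °C; CellTiter-Glo luminescence as viability measure.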
TGFb SMAD3 inh – inhibitors of TGF-b signaling; HepG2 CAGA-GFP TGF-b/SMAD3 reporter, GFP fluorescence, 18 h; TGF-beta stimulated, 500 pg/mL final; AID 588855; Potency, µM (top dose mostly 46.1 µM), for the others: top-dose activity, negative = inhibition, actives largely listed as inhibitors; hit rate 1.2% among 410,000; also: potency is read from the fitted curve at half-maximal effect; % is scaled to controls: 0 for no effect and ±100 for the full control effect; nearly all actives have a fitted effect of over 65% in size
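Cell-based qHTS in HEPG2 carrying a CAGA-GFP Smad reporter; compounds added before 500 pg/mL final TGF-beta, 18 h incubation at 37 degrees C, GFP fluorescence quantified per cell by imaging cytometry.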
TDP1 block – blocks human tyrosyl-DNA phosphodiesterase 1 | recombinant TDP1, AlphaScreen DNA substrate cleavage | hit rate 0.28% among 350,000 | Q9NUW8 | Potency, µM (titrated, usually from 130 µM), for the others: at the top dose activity change, negative = inhibition, actives largely listed as inhibitors; also: potency is read from the fitted curve at half-maximal effect; % is scaled to controls: 0 for no effect and ±100 for the full control effect; nearly all actives have a fitted effect of over 40% in size
Target sequence (Q9NUW8 whole entry, looked up): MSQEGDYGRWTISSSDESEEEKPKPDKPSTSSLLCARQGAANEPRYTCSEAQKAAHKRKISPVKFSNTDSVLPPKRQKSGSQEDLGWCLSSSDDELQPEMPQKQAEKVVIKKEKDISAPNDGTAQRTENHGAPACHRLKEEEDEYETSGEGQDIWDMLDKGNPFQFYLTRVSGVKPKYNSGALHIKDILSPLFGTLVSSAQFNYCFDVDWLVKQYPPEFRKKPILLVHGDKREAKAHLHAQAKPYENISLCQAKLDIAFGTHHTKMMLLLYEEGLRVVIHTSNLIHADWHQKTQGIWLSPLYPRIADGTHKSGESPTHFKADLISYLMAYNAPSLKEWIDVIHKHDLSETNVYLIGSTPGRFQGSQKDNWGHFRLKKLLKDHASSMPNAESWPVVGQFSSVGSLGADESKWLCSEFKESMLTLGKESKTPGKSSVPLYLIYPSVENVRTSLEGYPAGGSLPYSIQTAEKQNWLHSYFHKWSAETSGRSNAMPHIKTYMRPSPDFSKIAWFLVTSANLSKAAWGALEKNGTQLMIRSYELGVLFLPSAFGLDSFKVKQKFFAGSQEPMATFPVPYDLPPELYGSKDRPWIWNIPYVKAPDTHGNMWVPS
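E. coli-derived human Tdp1, 1 nM final. Cpd preinc 15 min RT; substrate 15 nM final, 5 min RT; AS bead mix 10 ug/ml final, 10 min RT. Signal loss = tyrosine-FITC cleavage. No-enzyme wells = max signal.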
IL-1B inflam inh – blocks inflammasome-driven IL-1 beta release; THP-1 LPS/ATP IL-1B secretion, AlphaLISA, 16 h; hits give low values; activity change, % at 57.5 µM; hit rate 4.7% among 360,000; AID 743279; in the data active = activity change below about -50%; inconclusive = mostly about -30% to -49%; also: % is scaled to controls: 0 for no effect and ±100 for the full control effect
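THP-1 cells pretreated 1 hr with compounds (up to 57.5 uM final), then stimulated with LPS (250 ng/mL final) plus ATP (1.25 mM final); secreted IL-1B measured by AlphaLISA after 16 hr, decreased signal indicating inhibition.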
HepG2 viability – HepG2 cytotoxicity, counter-screen for TGF-b inhibitors | Potency, µM (series often up to 46.1 µM), for the others: top-dose activity change, negative = cytotoxicity, usual class: cytotoxic | hit rate 0.76% among 410,000 | HepG2 CAGA-GFP viability, ATP luminescence, 18 h; also: potency is read from the fitted curve at half-maximal effect
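CellTiter-Glo luminescence gave cytotoxicity after 18 hours at 37 degrees C. The cells were HepG2 CAGA-GFP in 1% FBS DMEM, stimulated with 500 pg/mL TGF-beta after compound addition. %Activity was normalised to no-cell wells (complete cell-killing) and DMSO (no toxicity), and curves were fitted and classified.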
DT40 TDP1 CPT – DT40-hTDP1 cell growth loss with CPT. chicken DT40 Tdp1-/-;hTDP1 cells + 20 nM CPT, ATP luminescence, 48 h. Potency, µM (highest dose often 46.2 µM), inactives show at the top dose activity change, negative = growth inhibition, actives largely listed as inhibitors. hit rate 12% among 420,000; also: potency is read from the fitted curve at half-maximal effect; % is scaled to controls: 0 for no effect and ±100 for the full control effect; nearly all actives have a fitted effect of over 55% in size
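Chicken DT40 Tdp1-/- cells stably complemented with human TDP1 were seeded at 400 cells/well in medium containing 20 nM camptothecin, exposed to pin-transferred compounds, and grown at 37 °C for at least 48 hr. Viability was read as ATP luminescence.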
* = called active by the depositor; [ ] = another dose, or the depositor's remark. In the library only some 18% were active in any assay of this set; here they are far more common. Unless noted, calls follow the shape of the dose curve; as a rule, active = well fitted curve in the direction sought with a large enough effect; inconclusive = small, poorly fitted or top-dose-only effect, or another doubt; inactive = no such curve, though single readings can be large; an effect the other way counts as inactive or inconclusive.

Results for CC1(C(=O)NCc2ccc(C(F)(F)F)cc2)CCN1Cc1ccc(-c2ccccc2)o1 (configuration not stated) ?
DT40 TDP1 no CPT: inconclusive; TGFb SMAD3 inh: inconclusive; IL-1B inflam inh: -54*; HepG2 viability: -74%; DT40 TDP1 CPT: inconclusive

What do the screens show for `CC(=O)NCC(=O)N1CCCC(C(=O)c2ccc(Oc3ccccc3)cc2)C1` (configuration not stated)?
DT40 TDP1 no CPT: inconclusive; TGFb SMAD3 inh: 8%; TDP1 block: 5%; IL-1B inflam inh: -17; HepG2 viability: 6%; DT40 TDP1 CPT: 9.2µM*

Results for Cc1cccc(N2CCN(C(=O)c3noc4c3COc3ccc(C)cc3-4)CC2C)c1 (configuration not stated) ?
DT40 TDP1 no CPT: 23µM*; TGFb SMAD3 inh: -14%; TDP1 block: 3%; IL-1B inflam inh: -3; HepG2 viability: -37%; DT40 TDP1 CPT: inconclusive

Results for O=c1c2ccccc2n(Cc2c(F)cccc2Cl)c(=O)n1CCc1ccccc1 ?
DT40 TDP1 no CPT: -23%; TGFb SMAD3 inh: -1%; TDP1 block: 2%; HepG2 viability: -3%; DT40 TDP1 CPT: -17%

What do the screens show for `COc1ccccc1NC(=S)N/N=C/c1ccc(O)cc1`?
DT40 TDP1 no CPT: 5.8µM*; TGFb SMAD3 inh: inconclusive; TDP1 block: 0%; IL-1B inflam inh: -101*; HepG2 viability: 0%; DT40 TDP1 CPT: 7.3µM*

Results for CCOc1ccc(CC(=O)Nc2c(C(=O)c3ccc(C)cc3)oc3ccccc23)cc1OCC ?
DT40 TDP1 no CPT: 18µM*; TGFb SMAD3 inh: 14%; TDP1 block: 3%; HepG2 viability: 12%; DT40 TDP1 CPT: inconclusive

Results for CCOc1ccc(-c2nn3c(-c4ccc(F)cc4)nnc3s2)cc1 ?
DT40 TDP1 no CPT: -26%; TGFb SMAD3 inh: -1%; IL-1B inflam inh: 0; HepG2 viability: 0%; DT40 TDP1 CPT: -16%

Results for Fc1ccc(NC(=S)Nc2ccc3nccnc3c2)cc1 ?
DT40 TDP1 no CPT: 18µM*; TGFb SMAD3 inh: -2%; TDP1 block: 7%; IL-1B inflam inh: -2; HepG2 viability: -18%; DT40 TDP1 CPT: 16µM*

How did Brc1ccccc1OCCCn1cnc2ccccc21 do in these assays?
DT40 TDP1 no CPT: -26%; TGFb SMAD3 inh: -8%; TDP1 block: 6%; IL-1B inflam inh: -25; HepG2 viability: -29%; DT40 TDP1 CPT: inconclusive

Results for CCc1nc2c(OCCc3cccc(OC)c3)cccn2c1N(C)C(=O)c1cccs1 ?
DT40 TDP1 no CPT: inconclusive; TGFb SMAD3 inh: -28%; IL-1B inflam inh: -1; HepG2 viability: -31%; DT40 TDP1 CPT: 21µM*

How did CC(NC(=O)COC(=O)C1CC2CCCC(C1)C2=O)c1ccccc1 (configuration not stated) do in these assays?
DT40 TDP1 no CPT: 9%; TGFb SMAD3 inh: 24%; TDP1 block: 0%; IL-1B inflam inh: 13; HepG2 viability: 2%; DT40 TDP1 CPT: 1%

How did COc1cccc(NC(=O)c2cc(-c3ccncc3)nc3c(C)cc(C)cc23)c1 do in these assays?
DT40 TDP1 no CPT: 23µM*; TGFb SMAD3 inh: -17%; TDP1 block: -3%; IL-1B inflam inh: 72; HepG2 viability: -1%; DT40 TDP1 CPT: inconclusive

What do the screens show for `COc1cc(CSc2nnnn2-c2ccc(C)cc2)cc(OC)c1OC`?
DT40 TDP1 no CPT: 5µM*; TGFb SMAD3 inh: inconclusive; TDP1 block: 3%; IL-1B inflam inh: -77*; HepG2 viability: -1%; DT40 TDP1 CPT: 5.8µM*

What do the screens show for `CC(C)O/C(=N/S(=O)(=O)c1ccc(Cl)cc1)c1ccccc1`?
DT40 TDP1 no CPT: -8%; TGFb SMAD3 inh: 6%; IL-1B inflam inh: 16; HepG2 viability: 11%; DT40 TDP1 CPT: 9%

How did Cc1cccc(C(=O)OC(C)C(=O)Nc2ccc(S(=O)(=O)N3CCCC3)cc2)c1O (configuration not stated) do in these assays?
DT40 TDP1 no CPT: inconclusive; TGFb SMAD3 inh: inconclusive; TDP1 block: -6%[0.505 µM]; IL-1B inflam inh: -14; HepG2 viability: -19%; DT40 TDP1 CPT: inconclusive

What do the screens show for `O=C(N/N=C/C=C/c1ccccc1[N+](=O)[O-])c1cc(-c2ccccc2)n[nH]1`?
DT40 TDP1 no CPT: 15µM*; TGFb SMAD3 inh: -10%; TDP1 block: -3%; IL-1B inflam inh: 0; HepG2 viability: 6%; DT40 TDP1 CPT: 16µM*

How did Cc1ccc(S(=O)(=O)N2C[C@H]3N(C(=O)OC(C)C)N(C(=O)OC(C)C)C[C@H](OC(=O)NC4CCCC4)[C@@]3(O)C2)cc1 do in these assays?
DT40 TDP1 no CPT: 21µM*; TGFb SMAD3 inh: inconclusive; IL-1B inflam inh: inconclusive; HepG2 viability: -18%; DT40 TDP1 CPT: inconclusive

How did COc1cc2c(cc1OC)CN(c1ncccc1[N+](=O)[O-])CC2 do in these assays?
DT40 TDP1 no CPT: -24%; TGFb SMAD3 inh: 0%; IL-1B inflam inh: inconclusive; HepG2 viability: -1%; DT40 TDP1 CPT: 1%

How did CCOC(=O)C1CCN(C(C(=O)NC2CCCC2)c2ccc(C)cc2)CC1 (configuration not stated) do in these assays?
DT40 TDP1 no CPT: -27%; TGFb SMAD3 inh: 3%; TDP1 block: 5%; IL-1B inflam inh: -1; HepG2 viability: -1%; DT40 TDP1 CPT: inconclusive

How did CCN(CC)C(=O)[C@H]1C[C@H](CC(=O)NCC23CC4CC(CC(C4)C2)C3)C(=O)N2CCc3c([nH]c4ccc(Cl)cc34)[C@]12C do in these assays?
DT40 TDP1 no CPT: 18µM*; TGFb SMAD3 inh: 13µM*; TDP1 block: 3%[56.1 µM]; IL-1B inflam inh: -69*; HepG2 viability: -92%; DT40 TDP1 CPT: 16µM*

How did O=S(=O)(c1ccccc1)N1N=C(c2ccccc2)CC1c1ccccc1 (configuration not stated) do in these assays?
DT40 TDP1 no CPT: inconclusive; TGFb SMAD3 inh: 9%; TDP1 block: 3%; IL-1B inflam inh: -4; HepG2 viability: -5%; DT40 TDP1 CPT: inconclusive

Results for CCOC(=O)C1CCN(C(=O)Nc2ccc3nc(-c4ccco4)c(-c4ccco4)nc3c2)CC1 ?
DT40 TDP1 no CPT: 18µM*; TGFb SMAD3 inh: inconclusive; TDP1 block: 35µM*; IL-1B inflam inh: -11; HepG2 viability: -2%; DT40 TDP1 CPT: inconclusive

Results for COc1cc(-c2nc(C(=O)NC3CCCCC3)cc3c2[nH]c2ccccc23)cc(OC)c1OC ?
DT40 TDP1 no CPT: 23µM*; TGFb SMAD3 inh: -2%; IL-1B inflam inh: inconclusive; HepG2 viability: -3%; DT40 TDP1 CPT: 16µM*
